This is part of a sample that, as a whole, favours compounds with a hit. Of some 83,000 tested, about 20% had one in any assay.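 Cell lines were cultured in 96-well plates, exposed to a single compound concentration, and assessed for percent growth 48 hours later.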 Activity calls are given as the source filed them. The calls were made as follows: active = growth percent below 10; inactive = the rest.
Columns and labels:
Assay in all cases: NCI-60 one-dose screen, 48 h (100 = growth as untreated, 0 = no growth, -100 = all killed)
SR leukemia = settings: 10 µM
RPMI-8226 leukemia = settings: 10 µM
OVCAR-8 ovarian = settings: 10 µM
OVCAR-5 ovarian = settings: 10 µM
OVCAR-4 ovarian = settings: 10 µM
SK-OV-3 ovarian = settings: 10 µM
OVCAR-3 ovarian = settings: 10 µM
HS 578T breast = settings: 10 µM
NCI/ADR-RES ovarian = settings: 10 µM
T-47D breast = settings: 10 µM
BT-549 breast = settings: 10 µM
MDA-MB-435 melanoma = settings: 10 µM
SW-620 colon = settings: 10 µM
MCF7 breast = settings: 10 µM unless noted
HCT-116 colon = settings: 10 µM
HCC-2998 colon = settings: 10 µM
KM12 colon = settings: 10 µM

Measured: growth

COc1cc(C2NC(=O)C(C#N)=C(Nc3cccc(C)c3)S2)ccc1O (stereo not given)
inactive: SR leukemia 107% | RPMI-8226 leukemia 81.4% | OVCAR-8 ovarian 105% | OVCAR-5 ovarian 111% | OVCAR-4 ovarian 102% | SK-OV-3 ovarian 103% | OVCAR-3 ovarian 106% | HS 578T breast 96.5% | NCI/ADR-RES ovarian 110% | T-47D breast 93.5% | BT-549 breast 101% | MDA-MB-435 melanoma 104% | SW-620 colon 104% | MCF7 breast 92.9% | HCT-116 colon 103% | HCC-2998 colon 106% | KM12 colon 104%

S=C(Nc1ccccc1)N1CCCCC1
inactive: SR leukemia 105% | RPMI-8226 leukemia 110% | OVCAR-8 ovarian 99.4% | OVCAR-5 ovarian 90.1% | OVCAR-4 ovarian 111% | SK-OV-3 ovarian 107% | OVCAR-3 ovarian 110% | HS 578T breast 102% | NCI/ADR-RES ovarian 107% | T-47D breast 89.3% | BT-549 breast 112% | MDA-MB-435 melanoma 110% | SW-620 colon 106% | MCF7 breast 93.2% | HCT-116 colon 92.3% | HCC-2998 colon 101% | KM12 colon 105%

CCOC(=O)CCCC(=O)OCC
inactive: SR leukemia 102% | RPMI-8226 leukemia 113% | OVCAR-8 ovarian 103% | OVCAR-5 ovarian 101% | OVCAR-4 ovarian 101% | SK-OV-3 ovarian 96.7% | OVCAR-3 ovarian 102% | HS 578T breast 96.2% | NCI/ADR-RES ovarian 106% | T-47D breast 96.4% | BT-549 breast 104% | MDA-MB-435 melanoma 106% | SW-620 colon 102% | MCF7 breast 97.9% | HCT-116 colon 97.9% | HCC-2998 colon 105% | KM12 colon 99.6%

CCOC(=O)Nc1cc2c(c(N)n1)N=C(c1ccccc1)CO2
active: SR leukemia 6.89% | OVCAR-3 ovarian -28.2% | MDA-MB-435 melanoma 4.31% | HCT-116 colon 6.32% | KM12 colon 5.46%
inactive: RPMI-8226 leukemia 29.3% | OVCAR-8 ovarian 14.5% | OVCAR-5 ovarian 57.4% | OVCAR-4 ovarian 49.4% | SK-OV-3 ovarian 22.8% | HS 578T breast 50.1% | NCI/ADR-RES ovarian 13.4% | T-47D breast 72.3% | BT-549 breast 49.7% | SW-620 colon 26.2% | MCF7 breast 20.4% | HCC-2998 colon 23.5%

O=C(O)c1ccccc1NCc1ccco1
inactive: SR leukemia 87.8% | RPMI-8226 leukemia 79.1% | OVCAR-8 ovarian 94.2% | OVCAR-5 ovarian 93.1% | OVCAR-4 ovarian 99.1% | SK-OV-3 ovarian 109% | OVCAR-3 ovarian 111% | HS 578T breast 107% | NCI/ADR-RES ovarian 94.5% | T-47D breast 103% | BT-549 breast 101% | MDA-MB-435 melanoma 119% | SW-620 colon 102% | MCF7 breast 97.4% | HCT-116 colon 105% | HCC-2998 colon 80.9% | KM12 colon 117%

O=S(=O)(O)C(Nc1ccccc1)c1ccccc1 (stereo not given)
inactive: SR leukemia 98.9% | RPMI-8226 leukemia 100% | OVCAR-8 ovarian 104% | OVCAR-5 ovarian 92.4% | OVCAR-4 ovarian 102% | SK-OV-3 ovarian 97% | OVCAR-3 ovarian 107% | HS 578T breast 93.2% | NCI/ADR-RES ovarian 96.9% | T-47D breast 93.7% | MDA-MB-435 melanoma 104% | SW-620 colon 102% | MCF7 breast 98.5% | HCT-116 colon 103% | KM12 colon 100%
active: HCC-2998 colon -12.8%

CC1CC(O)C2C3(C)CCCC2(COC3=O)C12CCC1(CCOC1=O)O2 (stereo not given)
inactive: SR leukemia 114% | RPMI-8226 leukemia 117% | OVCAR-8 ovarian 127% | OVCAR-5 ovarian 104% | OVCAR-4 ovarian 103% | SK-OV-3 ovarian 105% | OVCAR-3 ovarian 110% | HS 578T breast 99% | NCI/ADR-RES ovarian 111% | T-47D breast 102% | BT-549 breast 96.1% | MDA-MB-435 melanoma 101% | SW-620 colon 102% | MCF7 breast 103% | HCT-116 colon 97.4% | HCC-2998 colon 122%

O=C(N/N=C\c1cc(Br)cc(Br)c1O)N/N=C/c1cc(Br)cc(Br)c1O
inactive: RPMI-8226 leukemia 19.3% | OVCAR-8 ovarian 55.5% | OVCAR-5 ovarian 64.6% | OVCAR-4 ovarian 43.4% | SK-OV-3 ovarian 79.7% | OVCAR-3 ovarian 12.1% | HS 578T breast 60.6% | T-47D breast 62.3% | MDA-MB-435 melanoma 66.9% | SW-620 colon 56.3% | MCF7 breast 52.1% | HCT-116 colon 31.2% | KM12 colon 66.7%
active: SR leukemia -18.4%

CC1(C(=O)O)NC(C(=O)O)Cc2c1[nH]c1ccccc21 (stereo not given)
inactive: SR leukemia 92.8% | RPMI-8226 leukemia 95.4% | OVCAR-8 ovarian 104% | OVCAR-5 ovarian 101% | OVCAR-4 ovarian 105% | SK-OV-3 ovarian 92.7% | OVCAR-3 ovarian 112% | HS 578T breast 109% | NCI/ADR-RES ovarian 104% | T-47D breast 95.7% | BT-549 breast 119% | MDA-MB-435 melanoma 94.6% | SW-620 colon 97.8% | MCF7 breast 98% | HCT-116 colon 92.6% | HCC-2998 colon 104% | KM12 colon 103%

CC(C)C(C#N)(C(C)C)C(C)C
inactive: SR leukemia 89.8% | RPMI-8226 leukemia 96.5% | OVCAR-8 ovarian 109% | OVCAR-5 ovarian 108% | OVCAR-4 ovarian 109% | SK-OV-3 ovarian 109% | OVCAR-3 ovarian 107% | HS 578T breast 106% | NCI/ADR-RES ovarian 104% | T-47D breast 104% | BT-549 breast 102% | MDA-MB-435 melanoma 96.3% | SW-620 colon 101% | MCF7 breast 97.7% | HCT-116 colon 103% | HCC-2998 colon 110% | KM12 colon 103%

— PubChem BioAssay (NCI)
